NOMO-1 viab – STK33 inhibitor candidate reducing NOMO-1 cell viability. 37,000 tested, 7.5% active. inhibition, % (concentration not given with the values). NOMO-1 AML viability, CellTiter-Glo luminescence, 72 h. AID 2330; in the data active = inhibition above about 80%
MITF inh – inhibitors of MITF; TRPM1 promoter luciferase, luminescence, 24 h; inhibition, % (no concentration beside the values); 37,000 tested, 0.28% active; AID 2240; in the data active = inhibition above about 85%;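 also: human melanocyte line stably carrying TRPM1 promoter luciferase reporter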
Hedgehog inh – Sonic Hedgehog pathway inhibition | AID 2313 | inhibition, % (no concentration beside the values) | Shh-LIGHT2 Gli-luciferase reporter, 30 h | 22,000 tested, 2.1% active;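 active = mean inhibition across valid replicates above about 65%, limit read from the data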;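 also: pathway switched on by Shh-conditioned medium diluted 1 in 25 in low serum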
Large screens that a line does not name were inactive. A selection: hits, their analogues and other compounds. The true share with any hit is near 8.1%.

C[C@@H]1CN([C@H](C)CO)C(=O)c2cccc(NC(=O)Nc3ccc(C(F)(F)F)cc3)c2O[C@@H]1CN(C)C(=O)Nc1ccccc1	NOMO-1 viab 105
C[C@H](CO)N1C[C@H](C)[C@@H](CN(C)Cc2ccc(-c3ccccc3)cc2)Oc2ccc(NC(=O)Nc3ccc(F)cc3)cc2C1=O	none (no result: Hedgehog inh)
CCCc1cc(=O)[nH]c(Nc2nc(C)c3cc(OC)ccc3n2)n1	none (no result: Hedgehog inh)
COc1cc(C(=O)N=C2C(C)=CC(=O)C=C2C)cc(OC)c1OC	NOMO-1 viab 135 (no result: Hedgehog inh)
CCOC(=O)c1c(NC(=O)Cn2nnc(-c3ccccc3)n2)sc2c1CCCC2	none (no result: Hedgehog inh)
Cc1cc2nc(-c3ccc(C)c(NC(=O)COc4ccc([N+](=O)[O-])cc4)c3)oc2cc1C	NOMO-1 viab 94 (no result: Hedgehog inh)
C[C@H](CO)N1C[C@H](C)[C@H](CN(C)C(=O)Nc2ccccc2)Oc2c(NC(=O)Nc3cccc4ccccc34)cccc2C1=O	none
COc1ccc(CCN2C(=O)C(NC(=O)C(C)(C)C)(C(F)(F)F)C3=C2CC(C)(C)CC3=O)cc1OC (stereo not given)	none (no result: Hedgehog inh)
C[C@@H]1CN([C@@H](C)CO)C(=O)c2cc(NC(=O)Nc3ccc(F)cc3)ccc2O[C@H]1CN(C)Cc1ccc(C(F)(F)F)cc1	NOMO-1 viab 113 (no result: Hedgehog inh)
C[C@@H]1CN([C@H](C)CO)C(=O)Cc2cc(NC(=O)Cc3ccccc3)ccc2O[C@@H]1CN(C)Cc1ccc(C(F)(F)F)cc1	none (no result: Hedgehog inh)
Cc1ccc(S(=O)(=O)N(C)C[C@H]2Oc3c(NC(=O)C4CC4)cccc3C(=O)N([C@@H](C)CO)C[C@H]2C)cc1	none
N/C(=N/C(=S)Nc1ccccc1)N1CCOCC1	none
O=C(COc1ccc(S(=O)(=O)N2CCCC2)cc1Cl)Nc1ccc2c(c1)OCCO2	none (no result: Hedgehog inh)
C[C@H]1CN([C@@H](C)CO)C(=O)c2cccc(NC(=O)C3CCCCC3)c2O[C@H]1CN(C)S(=O)(=O)c1ccc(F)cc1	Hedgehog inh 82
COc1ccc(NC(=O)C(=O)NCC(=O)Nc2ccc(C)cc2)cc1	none (no result: Hedgehog inh)
O=C1C(=O)N(Cc2ccco2)C(c2ccccc2)C1C(=O)c1cccs1 (stereo not given)	none (no result: Hedgehog inh)
CC(C)NC(=O)Nc1ccc2c(c1)CC(=O)N([C@@H](C)CO)C[C@@H](C)[C@@H](CN(C)Cc1ccc(C(F)(F)F)cc1)O2	none
c1coc(CCC2NCCn3cccc32)c1 (stereo not given)	none
CCOC(=O)C1CCCN(Cc2ccccc2)C1 (stereo not given)	none
Cc1ccc2oc(-c3ccc(C)c(NC(=O)COc4ccc(Br)cc4)c3)nc2c1	none (no result: Hedgehog inh)
Cn1cnnc1SCC(=O)c1ccc([N+](=O)[O-])cc1	none (no result: Hedgehog inh)
C[C@@H]1CN([C@H](C)CO)C(=O)c2cc(NS(=O)(=O)c3ccccc3)ccc2O[C@@H]1CN(C)Cc1ccc(-c2ccccc2)cc1	NOMO-1 viab 121
Cc1ccc2oc(-c3ccc(Cl)c(NC(=O)COc4ccc(C)c(C)c4)c3)nc2c1	none (no result: Hedgehog inh)
N#Cc1c(NC(=O)COc2ccc(C(=O)NC3CCCCC3)cc2)sc2c1CCC2	none (no result: Hedgehog inh)
O/N=C(\Cn1cncn1)c1ccc(Cl)cc1Cl	none
COc1ccc(-c2cc(C(F)(F)F)nc(SCC(=O)N(C)c3ccccc3)n2)cc1OC	none (no result: Hedgehog inh)
Cc1ccc(S(=O)(=O)N(C)C[C@H]2Oc3ccc(NC(=O)Nc4ccc5c(c4)OCO5)cc3CC(=O)N([C@@H](C)CO)C[C@@H]2C)cc1	none
CCOC(=O)c1cc(C)nc(Sc2ccccc2NC(=O)c2cccc(C(F)(F)F)c2)c1C#N	NOMO-1 viab 114
Cc1coc2c1C(=O)C(=O)c1c-2ccc2c1CCCC2(C)C	NOMO-1 viab 109
CCOC(=O)c1c(NC(=O)c2nc3ncccn3n2)sc2c1CCCC2	none (no result: Hedgehog inh)
Cc1noc(C)c1S(=O)(=O)Nc1ccc2c(c1)C(=O)N([C@@H](C)CO)C[C@@H](C)[C@@H](CN(C)Cc1ccc(Cl)c(Cl)c1)O2	NOMO-1 viab 82
C[C@H]1CN([C@@H](C)CO)C(=O)c2cccc(NS(=O)(=O)c3ccc(Cl)cc3)c2O[C@H]1CN(C)C(=O)NC1CCCCC1	none
COc1ccc2c(c1)OCC(Cc1ccc(OC)c(O)c1)C2=O (stereo not given)	NOMO-1 viab 109
CC(C)Cn1c(=S)[nH]c2ccccc2c1=O	none
Cc1cc(OCc2ccc(Br)cc2)nc(-c2ccccc2O)n1	none
